# ChEMBL document CHEMBL3988442, “University of Dundee, Small-Polar-MMV Screening Library” (2021)
# Hit rate of the full screen: of about 66,000 compounds, about 960 (1.5%) showed an effect of 50% or more. This is one part of a sample in which strong results are shown more often than they occur.
# Test system: Trypanosoma brucei
# Assay: Trypanosoma brucei 72 hour study
# Type: functional, organism-based
# Parameters: scale not given: in the data most compounds retested in dose-response had high values
compound,measurement,setting,value
C/N=C1/c2cc3cc(OC)ccc3n2CCN1Cc1ccccc1.Cl,Percent Effect,"30 µM, 30.03 µM",62.06%
CCc1ccc(CN2Cc3nccn3CC(CN3CCOCC3)C2)o1.O=C(O)C(F)(F)F.O=C(O)C(F)(F)F.O=C(O)C(F)(F)F (stereo not given),Percent Effect,"30 µM, 30.03 µM",29.13%
Cc1ccsc1C(=O)N1CCC2(CC(N(C)c3ccncn3)C2)C1 (stereo not given),Percent Effect,"30.3 µM, […]",-9.037%
O=C(Nc1ccc(F)cc1)N1C[C@H]2C[C@H](C(=O)N3CCCC3)[C@@H](C1)O2,Percent Effect,"30.3 µM, […]",-4.677%
CCc1c(C)nc(-n2nc(-c3cccs3)cc2N)[nH]c1=O,Percent Effect,"30 µM, 30.03 µM",63.75%
Cc1cc(=O)[nH]c(-n2nc(-c3cccs3)cc2N)n1,Percent Effect,"30 µM, 30.03 µM",-18.7%
Cc1nc(-n2nc(-c3cccs3)cc2N)[nH]c(=O)c1C,Percent Effect,"30 µM, 30.03 µM",6.214%
Nc1c(N2CCOCC2)ncnc1N1CCOCC1,Percent Effect,"30.3 µM, […]",-8.78%
same,Percent Effect,"10 mM, 10 mM as filed; unlikely as a test dose",-35.44%
CCN1CC2(CC1=O)CN(Cc1ccco1)CCN(C(=O)C(C)C)C2.O=C(O)C(F)(F)F (stereo not given),Percent Effect,"30 µM, 30.03 µM",0.2286%
Cc1ccc(CN(CCCn2ccnc2)Cc2c(F)cccc2F)s1.O=C(O)CC(O)(CC(=O)O)C(=O)O,Percent Effect,"30.3 µM, […]",-13.01%
CN(Cc1ccncc1)Cc1cnn(-c2ccc(F)cc2)c1,Percent Effect,"30 µM, 30.03 µM",-38.94%
O=C(Cc1ccccc1Cl)Nc1cc(N2CCCC2)ncn1,Percent Effect,"30 µM, 30.03 µM",-11.61%
O=C(Cc1c(F)cccc1Cl)Nc1cc(N2CCOCC2)ncn1,Percent Effect,"30 µM, 30.03 µM",100.3%
O=C(Cc1c(F)cccc1Cl)Nc1cc(N2CCCC2)ncn1,Percent Effect,"30 µM, 30.03 µM",-1.859%
O=C(c1ccc(COc2ccc(Cl)cc2)o1)N1N=CCC1(O)C(F)(F)F (stereo not given),Percent Effect,"30.3 µM, […]",99.58%
COc1ccc(C(=O)N2CCC(Oc3cccc(C)c3)(C(=O)O)CC2)o1,Percent Effect,"30 µM, 30.03 µM",-24.59%
Cc1cccc(OCc2ccc(C(=O)N3N=CCC3(O)C(F)(F)F)o2)c1 (stereo not given),Percent Effect,"30.3 µM, […]",67.46%
O=C(Cc1ccc(Cl)cc1)N1CCC(O)(C(F)(F)F)C1 (stereo not given),Percent Effect,"30.3 µM, […]",-19.5%
COCc1ccc(C(=O)N2CCC(Oc3ccccc3)(C(=O)O)CC2)o1,Percent Effect,"30 µM, 30.03 µM",-16.4%
O=C(c1ccc(COc2ccccc2Cl)o1)N1N=CCC1(O)C(F)(F)F (stereo not given),Percent Effect,"30.3 µM, […]",31%
COc1c(CNCc2ccc(C(=O)N(C)C(C)C)cc2)c(C)nn1C,Percent Effect,10 µM,-22.99%
COc1ccccc1CNCc1nn(-c2ccccc2)c2c1CCC2,Percent Effect,"30 µM, 30.03 µM",105.2%
Cc1noc(C)c1CNCc1nn(-c2ccccc2)c2c1CCC2,Percent Effect,"30 µM, 30.03 µM",-40.9%
Cc1c(CNCc2nn(-c3ccccc3)c3c2CCC3)cc(C#N)n1C,Percent Effect,"30 µM, 30.03 µM",-10.92%
Cc1cncc(C(=O)N2CCO[C@H]3[C@H](OCCN(C)C)CC[C@@H]32)c1.O=C(O)C(F)(F)F.O=C(O)C(F)(F)F,Percent Effect,"30.3 µM, […]",-21.9%
Cc1n[nH]c(C)c1C1COCCN1C(=O)c1cc(F)ccc1F (stereo not given),Percent Effect,"30.3 µM, […]",-0.3197%
CNC(=O)CN1CC[C@H]2CN(C(=O)c3cccn3C)C[C@H]2C1.O=C(O)C(F)(F)F,Percent Effect,"30.3 µM, […]",-42.42%
NC1CCCCN(Cc2cc(-c3ccccc3OC(F)(F)F)no2)C1 (stereo not given),Percent Effect,"30 µM, 30.03 µM",101.5%
N[C@@H]1CCN(Cc2cc(-c3ccccc3OC(F)(F)F)no2)C[C@H]1O,Percent Effect,"30 µM, 30.03 µM",-20.57%
OC1COCCN(Cc2cc(-c3ccccc3OC(F)(F)F)no2)C1 (stereo not given),Percent Effect,"30 µM, 30.03 µM",-31.26%
O=C(O)C(F)(F)F.O=C(O)C(F)(F)F.c1ccc(OCc2nnc3n2CCN(CC2CC2)C3)nc1,Percent Effect,"30 µM, 30.03 µM",16.25%
CC(C)Oc1ncccc1CNC(=O)N1CCC1,Percent Effect,"30.3 µM, […]",-18.33%
COc1ccc(C)cc1CCNS(=O)(=O)c1ccc2c(c1)CCC(=O)N2,Percent Effect,"30 µM, 30.03 µM",-47.2%
COc1ccc(C(C)NS(=O)(=O)c2ccc3c(c2)CCC(=O)N3)cc1F (stereo not given),Percent Effect,"30 µM, 30.03 µM",95.9%
COc1ccc(C)cc1C(C)NS(=O)(=O)c1ccc2c(c1)CCC(=O)N2 (stereo not given),Percent Effect,"30 µM, 30.03 µM",-36.95%
CC(CN1CCOCC1)OC(=O)c1ccccc1Cl.Cl (stereo not given),Percent Effect,"30 µM, 30.03 µM",-53.51%
CC(C)N(C)Cc1cnc2n1CCN(Cc1ccc(F)cc1)C2.O=C(O)C(F)(F)F.O=C(O)C(F)(F)F,Percent Effect,"30.3 µM, […]",5.253%
Cc1c(C(=O)N2CCN(C)CC2)n(C)c2ccc(Cl)cc12,Percent Effect,"30.3 µM, […]",12.9%
Cc1c(C(=O)N2CCN(c3ncccn3)CC2)n(C)c2ccc(Cl)cc12,Percent Effect,"30.3 µM, […]",36.3%
Cc1c(C(=O)N2CCN(c3ccccn3)CC2)n(C)c2ccc(Cl)cc12,Percent Effect,"30.3 µM, […]",79.78%
Cn1ccnc1CN1CCC2(CC1)Cc1ccccc1CNC2=O.O=C(O)C(F)(F)F,Percent Effect,"30.3 µM, […]",-47.04%
CCC(=O)NC(Cc1cc(N(C)C)nc(C2CC2)n1)c1ccccc1 (stereo not given),Percent Effect,"30.3 µM, […]",13.14%
CC(C)C(=O)NC(Cc1cc(N(C)C)nc(C2CC2)n1)c1ccccc1 (stereo not given),Percent Effect,"30.3 µM, […]",30.74%
CN(C)c1cc(CC(NC(=O)C2CC2)c2ccccc2)nc(C2CC2)n1 (stereo not given),Percent Effect,"30.3 µM, […]",52.69%
CC(C)(C)CN1CC(COc2ccccc2)Oc2ccncc2S1(=O)=O (stereo not given),Percent Effect,"30.3 µM, […]",-12.26%
O=C(O)C(F)(F)F.c1coc(CN2CCO[C@H]3[C@@H](OCC4CC4)CC[C@@H]32)c1,Percent Effect,"30.3 µM, […]",-12.22%
Cc1nc(CN2CCN(C)C(=O)C23CCN(C(C)C)CC3)cs1.O=C(O)C(F)(F)F,Percent Effect,"30.3 µM, […]",-9.175%
COc1ccc(CNCC2CNc3cc(C)nn3C2)cn1 (stereo not given),Percent Effect,"30.3 µM, […]",11.94%
Cc1ccc(CNCC2CNc3cc(C)nn3C2)cn1 (stereo not given),Percent Effect,"30.3 µM, […]",-20.04%
Cc1cc2n(n1)CC(CNCc1ccc(OCC3CC3)nc1)CN2 (stereo not given),Percent Effect,"30.3 µM, […]",69.29%
same,Percent Effect,"10 mM, 10 mM as filed; unlikely as a test dose",-5.536%
c1ccc(Oc2ccc(CNCC3CNc4ccnn4C3)cn2)cc1 (stereo not given),Percent Effect,"30.3 µM, […]",59.34%
same,Percent Effect,"10 mM, 10 mM as filed; unlikely as a test dose",-30.66%
COCCOc1ccc(CNCC2CNc3cc(C)nn3C2)cn1 (stereo not given),Percent Effect,"30.3 µM, […]",6.502%
c1cc2n(n1)CC(CNCc1ccc(OC3CCCCC3)nc1)CN2 (stereo not given),Percent Effect,"30 µM, 30.03 µM",28.54%
Fc1cccc(Oc2ccc(CNCC3CNc4ccnn4C3)cn2)c1 (stereo not given),Percent Effect,"30 µM, 30.03 µM",11.44%
Cc1cc2n(n1)CC(CNCc1ccc(-n3cccn3)nc1)CN2 (stereo not given),Percent Effect,"30 µM, 30.03 µM",-7.458%
Cc1cc2n(n1)CC(CNCc1ccc(Oc3ccccc3)nc1)CN2 (stereo not given),Percent Effect,"30.3 µM, […]",53.59%
c1cc(CNCC2CNc3ccnn3C2)cc(OC2CCCC2)n1 (stereo not given),Percent Effect,"30.3 µM, […]",16.86%
Fc1ccc(Oc2ccc(CNCC3CNc4ccnn4C3)cn2)cc1 (stereo not given),Percent Effect,"30.3 µM, […]",22.41%
same,Percent Effect,"10 mM, 10 mM as filed; unlikely as a test dose",-33.28%
c1cc2n(n1)CC(CNCc1ccc(OC3CCCC3)nc1)CN2 (stereo not given),Percent Effect,"30.3 µM, […]",80.85%
same,Percent Effect,"10 mM, 10 mM as filed; unlikely as a test dose",9.3%
O=C(Nc1cccn(Cc2ccc(F)cc2)c1=O)c1csnn1,Percent Effect,"30 µM, 30.03 µM",-24.79%
CN(C(=O)Cc1ccccc1Cl)C1CCN(c2ccccn2)CC1,Percent Effect,10 µM,-27.72%
same,Percent Effect,"30.3 µM, […]",20.76%
Cn1cc(C(O)CNC(=O)c2ccc(F)cc2Cl)cn1 (stereo not given),Percent Effect,"30 µM, 30.03 µM",3.538%
CCN1Cc2nc(OC)c(CNC(=O)CCC3CCCC3)cc2C1=O,Percent Effect,"30 µM, 30.03 µM",-13.67%
O=C(C1CC=CC1)N1C[C@@H](OCc2cccnc2)[C@H]2OCCC[C@H]21.O=C(O)C(F)(F)F,Percent Effect,"30 µM, 30.03 µM",39.05%
CCc1nccn1-c1cncc(C2CCCN2)n1.Cl (stereo not given),Percent Effect,"30.3 µM, […]",-8.115%
N#Cc1cccc(CN2Cc3nccn3CC(CN3CCCC3)C2)c1.O=C(O)C(F)(F)F.O=C(O)C(F)(F)F (stereo not given),Percent Effect,"30 µM, 30.03 µM",-41.66%
CC(=O)NCC1CCN(c2cc(C)nc(-c3ccncc3)n2)CC1,Percent Effect,10 µM,-42.73%
Cc1cc(N2CCC(Cc3ccccc3)CC2)nc(-c2ccncc2)n1,Percent Effect,"30.3 µM, […]",99.65%
Cc1cc(N2CCC(CC(N)=O)CC2)nc(-c2ccncc2)n1,Percent Effect,"30.3 µM, […]",0.7336%
Cc1ccc(C(=O)N2CCC3(CC2)CC(N2CCCC2)C3)cc1.O=C(O)C(F)(F)F,Percent Effect,"30.3 µM, […]",-4.803%
Cc1ccc(N2CCC3(CN(Cc4cccs4)CCC3(F)F)C2)nn1.O=C(O)C(F)(F)F (stereo not given),Percent Effect,"30.3 µM, […]",-34.83%
Cc1ccc(CN2CCn3c(C(=O)N(C)C)cnc3C2)cc1.O=C(O)C(F)(F)F,Percent Effect,"30.3 µM, […]",-165%
Cl.Cn1cc([C@@H]2CN(S(=O)(=O)c3cccnc3)C[C@H]2N)c2ccncc21,Percent Effect,"30.3 µM, […]",-9.979%
Cl.Cn1cc([C@@H]2CN(S(=O)(=O)c3ccccc3F)C[C@H]2N)c2ccncc21,Percent Effect,"30.3 µM, […]",53.59%
Cl.Cn1cc([C@@H]2CN(S(C)(=O)=O)C[C@H]2N)c2ccncc21,Percent Effect,"30.3 µM, […]",-16.68%
CCCc1nnc(NCCc2noc(C3CCCC3)n2)o1,Percent Effect,"30 µM, 30.03 µM",-39.45%
O=C(Nc1cccnc1)[C@H]1C[C@@H]2CN(Cc3ccc(F)cc3)C[C@H]1O2,Percent Effect,"30.3 µM, […]",-89.84%
COc1cc(CN2CC(=O)N(c3ccc(C)cc3)CC2C)cc(OC)c1 (stereo not given),Percent Effect,"30 µM, 30.03 µM",-11.31%
O=C(CC1CC1)NCc1cn2c(n1)CN(CC1CC1)CC2.O=C(O)C(F)(F)F,Percent Effect,"30 µM, 30.03 µM",14.47%
Cc1n[nH]c(C)c1CCC(=O)N1CCC(O)(CN2CCOCC2)C1 (stereo not given),Percent Effect,"30.3 µM, […]",-4.476%
Cc1occc1C(=O)N1CCO[C@H]2[C@@H](Oc3ccccn3)CC[C@@H]21.O=C(O)C(F)(F)F,Percent Effect,"30 µM, 30.03 µM",26.48%
CCC(NC(=O)C1CCN(S(C)(=O)=O)CC1)c1ccc(C)c(C)c1 (stereo not given),Percent Effect,"30 µM, 30.03 µM",-5.711%
CC(C)CN1CCC(NC(=O)c2ccc(F)cc2F)CC1,Percent Effect,"30 µM, 30.03 µM",-0.8337%
O=C1CC(N(C(=O)Cc2csc(-c3ccccc3)n2)C2CC2)C(=O)N1 (stereo not given),Percent Effect,"30 µM, 30.03 µM",106%
O=C(O)C(F)(F)F.O=C(c1cccc(Cl)c1)N1CCCn2c(CN3CCCCC3)nnc2C1,Percent Effect,"30 µM, 30.03 µM",5.337%
Cc1cc(C)c2cc(CNC3CCCCC3)c3nn(C)c(=O)n3c2c1,Percent Effect,"30.3 µM, […]",100.6%
CN(C)S(=O)(=O)c1ccc(-c2nc(C#N)c(NC3CCCCC3)o2)o1,Percent Effect,"30 µM, 30.03 µM",-26.33%
CNC(=O)[C@@H]1C[C@H]2CN(C(=O)c3ccco3)C[C@H]2N1C(C)C.O=C(O)C(F)(F)F,Percent Effect,"30.3 µM, […]",-12.88%
CNC(=O)Nc1cc(-c2ccccc2C)nn1CCO,Percent Effect,"30 µM, 30.03 µM",-25.05%
CCC(CC)C(CNC(=O)Nc1cnn(CCOC)c1)N(C)C (stereo not given),Percent Effect,"30.3 µM, […]",100.4%
CCOC(=O)N1CCc2ccccc2C12CCNCC2.Cl,Percent Effect,"30.3 µM, […]",-45.47%
Cc1nc(CN2CCC3(CCN(c4cnn(C)c4)C3=O)C2)cs1.O=C(O)C(F)(F)F (stereo not given),Percent Effect,"30.3 µM, […]",-7.553%
Cc1ccc(CN(Cc2ccccn2)C2CC(C)(C)NC(C)(C)C2)s1.O=C(O)CC(O)(CC(=O)O)C(=O)O,Percent Effect,"30.3 µM, […]",71.04%
CCS(=O)(=O)c1ccccc1N1CCC(NC(=O)NC2CCCC2)CC1,Percent Effect,"30 µM, 30.03 µM",7.94%
